Values joined by “and” are separate entries in the source; they are usually repeats but may differ in a detail not shown here. Equal entries are not always repeated. Records with an inconclusive call do not appear. Values without a mark were called inactive. Active and inactive are the calls of the source. The call rests on the fitted dose curve; in most records, active means well fitted curve in the direction sought with a large enough effect; inconclusive means small, poorly fitted or top-dose-only effect, or another doubt; inactive means no such curve, though single readings can be large; an effect the other way counts as inactive or inconclusive.
Potency means the concentration at half of the fitted maximal effect.

A short description of the first assay: Viability qHTS for spleen associated tyrosine kinase inhibitor (SYKi) drug resistant MV4-11 cells (AID 1963824). Further: nearly all actives have a fitted effect of over 35% in size. The note with it: SYKi-resistant MV4-11 viability, CellTiter-Glo, 72 h; series mostly up to 45 µM. An outline of the steps:
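SYK-inhibitor-resistant MV4-11 AML cells were seeded at 500 per well onto compound and cultured 72 hours (37 °C, 5% CO2). CellTiter-Glo was then added, and after 10 min at room temperature, luminescence gave viability.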
Consider `NCCNCCNCCNCCN`, for which the viability, % of control was 109% [at 9.25 µM].

With `Cn1cc(-c2cnn3c(N)c(Br)c([C@@H]4CCCNC4)nc23)cn1`, the Potency was 731 nM (active) and 468 nM (active).

For the molecule `CN(C)CCN(Cc1cccs1)c1ccccn1`, the Potency entry was “inactive”.

Consider `C[C@@H]1CCC[C@H](C)N1`, for which the Potency result was “inactive”.

As to `[Cl][In]([Cl])[Cl]`, the Potency entry is “inactive”.

For `CCOC(=O)c1cccnc1`, the Potency result was “inactive”.

Take `CC(C(=O)O)c1ccc(CC2CCCC2=O)cc1` (stereo not given): the Potency entry was “inactive”.

Regarding `Cc1[nH]c(/C=C2\C(=O)Nc3ccc(F)cc32)c(C)c1C(=O)NC[C@H](O)CN1CCOCC1`, the Potency was 23.1 nM (active) and 46.8 nM (active).

With `CCCCNc1ncc(-c2ccc(CN3CCOCC3)cn2)c(NC2CCC(O)CC2)n1` (stereo not given), the Potency is 0.091 µM (active).

As to `COc1cc2ncnc(Nc3ccc(F)c(Cl)c3)c2cc1NC(=O)/C=C/CN1CCCCC1`, the Potency was 1.64 µM (active).

Regarding `O=c1[nH]c([C@@H]2CCCN2)nc2c1oc1ccc(Cl)cc12`, the Potency was 16.4 µM (active).

As to `CCCCC/C(C=O)=C\c1ccccc1`, the Potency result is “inactive”.

Regarding `CCOc1cc(C(=O)N2CCC(N3CCN(C)CC3)CC2)ccc1Nc1ncc2c(n1)N(C1CCCC1)c1ccccc1C(=O)N2C`, the Potency is 651 nM (active) and 934 nM (active).

Regarding `CC(C)C(=O)c1c(C(C)C)nn2ccccc12`, the Potency entry is “inactive”.

For `COc1ccccc1N1CCN(CCCNc2cc(=O)n(C)c(=O)n2C)CC1`, the Potency entry is “inactive”.

`NC(=Nc1ccccc1)Nc1ccccc1`: the Potency was 34.4 µM (active).

For the molecule `CC(=O)Nc1c(I)cc(I)c(C(=O)O)c1I`, the Potency entry was “inactive”.

For `NS(=O)(=O)c1ccc(NC(=O)CCC(=O)O)cc1`, the Potency result was “inactive”.

Turning to `CN(C)C(=O)Oc1cccc([N+](C)(C)C)c1`, the Potency entry was “inactive”.

As to `CCCc1ncc(C[n+]2ccccc2C)c(N)n1`, the Potency entry is “inactive”.

Regarding `N[C@@H](COP(=O)(O)O)C(=O)O`, the Potency entry is “inactive”.

With `O=c1cc(CO)occ1O`, the Potency result was “inactive”.

In the case of `O=C(O)c1ccc(OCCCOc2ccc(C(=O)O)cc2)cc1`, the Potency result was “inactive”.

Turning to `O=c1[nH]c(=O)n([C@H]2C[C@H](O)[C@@H](CO)O2)cc1F`, the Potency was 0.105 µM (active).

`CCC(=O)Nc1cccc(Oc2nc(Nc3ccc(N4CCN(C)CC4)cc3OC)ncc2Cl)c1`: the Potency was 2.91 µM (active) and 2.35 µM (active).

Consider `CC(=O)Nc1ccc(S(=O)(=O)Nc2cc(C)on2)cc1`, for which the Potency result is “inactive”.

For the molecule `CCCNC(C)C(=O)Nc1ccccc1C` (stereo not given), the Potency entry is “inactive”.

For the molecule `CC(C)(C)C(=O)OCOC(=O)C1N2C(=O)CC2S(=O)(=O)C1(C)C` (stereo not given), the Potency result was “inactive”.

For the molecule `COc1cccc(OC)c1C(=O)N[C@@H]1C(=O)N2[C@@H]1SC(C)(C)[C@@H]2C(=O)O`, the Potency entry is “inactive”.

Consider `CCCCCCCCCCCCCCCCCCN(C)C`, for which the Potency result is “inactive”.

`CCCCCCCCCCCCOS(=O)(=O)O`: the Potency entry was “inactive”.

For the molecule `CCCC(O)C(CC)CO` (stereo not given), the Potency result is “inactive”.

On to `FC(F)(F)C(F)(F)C(F)(F)C(F)(F)C(F)(F)C(F)(F)C(F)(F)C(F)(F)Br`, for which the Potency entry was “inactive”.

Regarding `CNC[C@H](O)c1cccc(O)c1`, the Potency entry is “inactive”.

`FC1(F)C(F)(F)C(F)(F)C2(F)C(F)(F)C(F)(F)C(F)(F)C(F)(F)C2(F)C1(F)F` (stereo not given): the Potency result was “inactive”.

On to `CCn1cc(C(=O)O)c(=O)c2cnc(N3CCNCC3)nc21`, for which the Potency is 2.99 µM (active).

With `COc1ccc(C(=O)NCc2ccc(OCCN(C)C)cc2)cc1OC`, the Potency entry was “inactive”.

In the case of `COC(=O)c1cc(Cl)c(NC(C)=O)cc1OC`, the Potency entry is “inactive”.

In the case of `O=c1[nH]c(=O)c2ccccc2o1`, the Potency result is “inactive”.

For the molecule `CC1(C)S[C@@H]2[C@H](NC(=O)C(C(=O)O)c3ccccc3)C(=O)N2[C@H]1C(=O)O` (stereo not given in full), the Potency entry was “inactive”.

A short description of the next assay: Cellular viability qHTS for adrenocortical cancer (ACC) cell line SW-13 (AID 1963989). Further: nearly all actives have a fitted effect of over 65% in size.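 On activity (max response): cells grown in serum-free medium with ITS supplement; on the % scale 0 is the no-effect control and ±100 the full control effect.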 The conditions noted are these: SW-13 ACC cells viability, CellTiter-Glo, 48 h; activity (max response): active compounds read low. An outline of the steps:
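Here, serum-free SW-13 cultures were dosed up to 46 uM. Following 48 h, ATP-dependent luminescence (CellTiter-Glo) reported viable cells, and logistic modeling produced IC50 values.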
Turning to `NCCNCCNCCNCCN`, the activity (max response) is 2.38%.

On to `Cn1cc(-c2cnn3c(N)c(Br)c([C@@H]4CCCNC4)nc23)cn1`, for which the Potency is 12.6 µM (active).

Consider `CN(C)CCN(Cc1cccs1)c1ccccn1`, for which the activity (max response) is 15.3%.

Take `C[C@@H]1CCC[C@H](C)N1`: the activity (max response) was 4.32%.

`[Cl][In]([Cl])[Cl]`: the Potency is 35.5 µM (active).

Take `CCOC(=O)c1cccnc1`: the activity (max response) was 14.3%.

Turning to `CC(C(=O)O)c1ccc(CC2CCCC2=O)cc1` (stereo not given), the activity (max response) is 7.96%.

With `Cc1[nH]c(/C=C2\C(=O)Nc3ccc(F)cc32)c(C)c1C(=O)NC[C@H](O)CN1CCOCC1`, the activity (max response) is -9.94%.

Turning to `CCCCNc1ncc(-c2ccc(CN3CCOCC3)cn2)c(NC2CCC(O)CC2)n1` (stereo not given), the activity (max response) was -11.9%.

As for `COc1cc2ncnc(Nc3ccc(F)c(Cl)c3)c2cc1NC(=O)/C=C/CN1CCCCC1`, the Potency was 0.708 µM (active).

With `O=c1[nH]c([C@@H]2CCCN2)nc2c1oc1ccc(Cl)cc12`, the activity (max response) was -13.8%.

Take `CCCCC/C(C=O)=C\c1ccccc1`: the activity (max response) was 6.34%.

Consider `CCOc1cc(C(=O)N2CCC(N3CCN(C)CC3)CC2)ccc1Nc1ncc2c(n1)N(C1CCCC1)c1ccccc1C(=O)N2C`, for which the Potency is 28.2 µM (active).

For the molecule `CC(C)C(=O)c1c(C(C)C)nn2ccccc12`, the activity (max response) was 11.5%.

As to `COc1ccccc1N1CCN(CCCNc2cc(=O)n(C)c(=O)n2C)CC1`, the activity (max response) was 2.85%.

As for `NC(=Nc1ccccc1)Nc1ccccc1`, the activity (max response) is -1.07%.

For the molecule `CC(=O)Nc1c(I)cc(I)c(C(=O)O)c1I`, the activity (max response) is -1.35%.

Turning to `NS(=O)(=O)c1ccc(NC(=O)CCC(=O)O)cc1`, the activity (max response) was 4.28%.

For the molecule `CN(C)C(=O)Oc1cccc([N+](C)(C)C)c1`, the activity (max response) was 16.2%.

Take `CCCc1ncc(C[n+]2ccccc2C)c(N)n1`: the activity (max response) is -17.3%.

Regarding `N[C@@H](COP(=O)(O)O)C(=O)O`, the activity (max response) is -3.07%.

Take `O=c1cc(CO)occ1O`: the activity (max response) is 13.4%.

As to `O=C(O)c1ccc(OCCCOc2ccc(C(=O)O)cc2)cc1`, the activity (max response) was 5.44%.

As to `O=c1[nH]c(=O)n([C@H]2C[C@H](O)[C@@H](CO)O2)cc1F`, the Potency was 3.66 µM (active) and 3.55 µM (active).

With `CCC(=O)Nc1cccc(Oc2nc(Nc3ccc(N4CCN(C)CC4)cc3OC)ncc2Cl)c1`, the activity (max response) was -16.6%.

For `CC(=O)Nc1ccc(S(=O)(=O)Nc2cc(C)on2)cc1`, the activity (max response) is 11.6%.

For the molecule `CCCNC(C)C(=O)Nc1ccccc1C` (stereo not given), the activity (max response) is 8.91%.

Take `CC(C)(C)C(=O)OCOC(=O)C1N2C(=O)CC2S(=O)(=O)C1(C)C` (stereo not given): the activity (max response) is 14.5%.

`COc1cccc(OC)c1C(=O)N[C@@H]1C(=O)N2[C@@H]1SC(C)(C)[C@@H]2C(=O)O`: the activity (max response) is 11.1%.

On to `CCCCCCCCCCCCCCCCCCN(C)C`, for which the activity (max response) is -1.14%.

Turning to `CCCCCCCCCCCCOS(=O)(=O)O`, the activity (max response) is 4.63%.

For `CCCC(O)C(CC)CO` (stereo not given), the activity (max response) was 8.36%.

Consider `FC(F)(F)C(F)(F)C(F)(F)C(F)(F)C(F)(F)C(F)(F)C(F)(F)C(F)(F)Br`, for which the activity (max response) was 7.96%.

For `CNC[C@H](O)c1cccc(O)c1`, the activity (max response) is 10.6% and -8.09%.

In the case of `FC1(F)C(F)(F)C(F)(F)C2(F)C(F)(F)C(F)(F)C(F)(F)C(F)(F)C2(F)C1(F)F` (stereo not given), the activity (max response) was 5.48%.

For `CCn1cc(C(=O)O)c(=O)c2cnc(N3CCNCC3)nc21`, the activity (max response) was 3.41%.

`COc1ccc(C(=O)NCc2ccc(OCCN(C)C)cc2)cc1OC`: the activity (max response) was 1.66%.

As for `COC(=O)c1cc(Cl)c(NC(C)=O)cc1OC`, the activity (max response) was 11.7%.

`O=c1[nH]c(=O)c2ccccc2o1`: the activity (max response) was 6.04%.

Take `CC1(C)S[C@@H]2[C@H](NC(=O)C(C(=O)O)c3ccccc3)C(=O)N2[C@H]1C(=O)O` (stereo not given in full): the activity (max response) was 3.14%.

(Values after PubChem BioAssay (NCATS).)
